According to PubChem BioAssay (Tox21):
Records with an inconclusive call do not appear. Entries that show only a call come without a potency. Activity calls are given as the source filed them. Calls come from the whole dose curve.

experiment: qHTS assay to identify small molecule agonists of the NFkB signaling pathway - cell viability counter screen (AID 1159515); settings: NFkB-bla ME-180 viability, CellTiter-Glo luminescence, 5 h; series mostly up to 61 µM; note: nearly all actives have a fitted effect of over 55% in size
From the text: National Center for Advancing Translational Sciences [NCATS]
NIH Chemical Genomics Center [NCGC]
U.S. Environmental Protection Agency [EPA]
National Institutes of Environmental Health Sciences [NIEHS]
National Toxicology Program [NTP]
U.S. Food and Drug Administration [FDA]
Transcription factors and their stimulated target gene expression play pivotal roles across many cellular processes including responses to environmental stimuli. Proper regulation of associated pathways is critical to maintain cell health and function. Constitutive activation of transcription factor pathways has been implicated in tumors as it may block cellular functions such as apoptosis and lead to invasion and metastasis. One important transcription factor that stimulates gene expression in response to cytokines, UV radiation, and other stimuli is nuclear factor-kappa B (NFkB). To measure activation of the NFkB pathway, the CellSensor NFkB-bla ME-180 cell line (Life Technologies, Carlsbad, CA) that stably expresses beta-lactamase reporter gene under the regulation of a NF-kB response element was used. This assay allows measurement of the NFkB pathway activity induced by compounds in a ME-180 cell line. This system quantitates NF-kB activity using a FRET-based assay system where beta-lactamase expression disrupts FRET, allowing for fluorescent measurement of activity. This cell line has been used to screen the Tox21 10K compound library and to identify compounds that induce the NFkB pathway activity. The cytotoxicity of the Tox21 compound library against the NFkB-bla ME-180 cell line was tested in parallel by measuring cell viability using the CellTiter-Glo assay in the same wells.
Tox21 Assay Protocol Summary:
NFkB-bla ME-180 cells were dispensed at 2,000 cells/6 uL of assay medium per well into black wall/clear-bottom 1536-well plates using a Multidrop Combi (ThermoFisher Scientific, Waltham, MA) dispenser. After the assay plates were incubated at 37 C and 5% CO2 for an overnight, 23 nL of compounds dissolved in DMSO, positive controls or DMSO only was transferred to the assay plate by a Pintool station (Kalypsys, San Diego, CA). The assay plates were incubated at 37 C and 5% CO2 for 5 hr. One uL of LiveBLAzer B/G FRET substrate (Life Technologies) was added using a Flying Reagent Dispenser (Aurora Discovery, San Diego, CA) and the plates were incubated at room temperature for 1.5 hr. Fluorescence intensity (405 nm excitation, 460 nm and 530 nm emissions) was measured using an Envision plate reader (PerkinElmer, Shelton, CT). For cytotoxicity, 3 ul/well of CellTiter-Glo reagent was added into the assay plates using an FRD. After 30 min incubation at room temperature, the luminescence intensity was measured using a ViewLux plate reader (PerkinElmer).
Potency is the fitted concentration of half-maximal effect.

| Compound | Potency |
| --- | --- |
| CCO/N=C(\CC)C1=C(O)CC(c2c(C)cc(C)cc2C)CC1=O (stereo not given) | inactive |
| CC(C)C(Br)C(=O)NC(N)=O (stereo not given) | inactive |
| Cc1ccccc1OP(=O)(Oc1ccccc1C)Oc1ccccc1C | inactive |
| N#Cc1ccc(N(CC(N)=O)CC(F)(F)F)cc1C(F)(F)F | inactive |
| C[C@@H]1CC2=CC(=O)CC[C@@H]2[C@H]2CC[C@@]3(C)[C@@H](CC[C@]3(C)O)[C@@H]21 | inactive |
| COc1ccc2c(c1OC)C(=O)O[C@@H]2[C@H]1c2cc3c(cc2CCN1C)OCO3 | inactive |
| CCN(CC)CCN1C(=O)CN=C(c2ccccc2F)c2cc(Cl)ccc21 | inactive |
| [F][Sn]([c]1ccccc1)([c]1ccccc1)[c]1ccccc1 | 7.76 µM (active) |
| ClC1=C(Cl)[C@]2(Cl)[C@H]3[C@H]([C@@H]4C=C[C@H]3C4)[C@@]1(Cl)C2(Cl)Cl | 54.9 µM (active) |
| CN1CCc2cc3c(cc2C1O)OCO3 (stereo not given) | inactive |
| Oc1cc(Cl)cc(Cl)c1 | inactive |
| COP(=S)(OC)Oc1ccc([N+](=O)[O-])c(C)c1 | inactive |
| CC(=O)[O][Sn]([c]1ccccc1)([c]1ccccc1)[c]1ccccc1 | 2.45 µM (active) |
| CCC[CH2][Sn]([CH2]CCC)([CH2]CCC)[O][Sn]([CH2]CCC)([CH2]CCC)[CH2]CCC | 0.24 µM (active) |
| COc1ccc(Cc2nccc3cc(OC)c(OC)cc23)cc1OC | inactive |
| O=[N+]([O-])C(Br)Br | inactive |
| N#Cc1c[nH]cc1-c1cccc2c1OC(F)(F)O2 | inactive |
| O.O.O.O.O.O.O=S(=O)([O-])[O-].[Ni+2] | inactive |
| CCCCCCC[CH2][Sn]([Cl])([Cl])[CH2]CCCCCCC | inactive |
| CCc1cccc(C)c1N(C(=O)CCl)[C@@H](C)COC | inactive |

| Compound | Potency |
| --- | --- |
| CN1C(=O)[C@@H](NC(=O)c2cc3ccccc3[nH]2)N=C(c2ccccc2)c2ccccc21 | inactive |
| CC(=O)C(Cl)C(=O)N(C)C (stereo not given) | inactive |
| Oc1cccc(Cl)c1Cl | inactive |
| CCOP(=O)(OCC)Oc1cc(C)nc(C(C)C)n1 | inactive |
| N#Cc1c2ccccc2cc2ccccc12 | inactive |
| C=CCBr | inactive |
| Cc1cnc2c(C(=O)O)c(Cl)ccc2c1 | inactive |
| ClC1(Cl)C2(Cl)C3(Cl)C4(Cl)C(Cl)(Cl)C5(Cl)C3(Cl)C1(Cl)C5(Cl)C24Cl (stereo not given) | inactive |
| Nc1ccccc1-c1ccccc1 | inactive |
| COc1ccc2c3c1O[C@H]1[C@H](O)CC[C@H]4[C@@H](C2)N(C)CC[C@@]341 | inactive |
| CCOC(=O)Cc1ccccc1 | inactive |
| ClSC(Cl)(Cl)Cl | inactive |
| C#CC1(O)CCCCC1 | inactive |
| CCC1(CC)C(=O)N=C(O)NC1=O | inactive |
| CC[N+]1(CC)CCC(OC(=O)C(O)(c2ccccc2)c2ccccc2)C1 (stereo not given) | inactive |
| [Cl][Hg][c]1ccccc1 | 3.89 µM (active) |
| CC(Cc1ccc2c(c1)OCO2)NO (stereo not given) | inactive |
| [Cl-].[Cl-].[Sn+2] | inactive |
| CC(C)c1c(CN(C)C(C)Cc2ccccc2)n(C)n(-c2ccccc2)c1=O (stereo not given) | inactive |
| Clc1ccc(C(c2ccc(Cl)cc2)C(Cl)Cl)cc1 | 49.8 µM (active) |
